From PubChem
ADAM10 inh = ADAM10 inhibition, QFRET primary screen. inhibition, % at 7 µM. O14672. recombinant ADAM10, EDANS/DABCYL FRET peptide cleavage, 3 h. 370,000 tested, 0.62% active;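 active = inhibition above a per-campaign cutoff equal to the mean of compounds falling between control-based bounds plus 3 SD, cut at about 20% in these data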;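 note: 0% = DMSO wells while the 100% control is not disclosed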
Target sequence (O14672 214-748 limits assumed): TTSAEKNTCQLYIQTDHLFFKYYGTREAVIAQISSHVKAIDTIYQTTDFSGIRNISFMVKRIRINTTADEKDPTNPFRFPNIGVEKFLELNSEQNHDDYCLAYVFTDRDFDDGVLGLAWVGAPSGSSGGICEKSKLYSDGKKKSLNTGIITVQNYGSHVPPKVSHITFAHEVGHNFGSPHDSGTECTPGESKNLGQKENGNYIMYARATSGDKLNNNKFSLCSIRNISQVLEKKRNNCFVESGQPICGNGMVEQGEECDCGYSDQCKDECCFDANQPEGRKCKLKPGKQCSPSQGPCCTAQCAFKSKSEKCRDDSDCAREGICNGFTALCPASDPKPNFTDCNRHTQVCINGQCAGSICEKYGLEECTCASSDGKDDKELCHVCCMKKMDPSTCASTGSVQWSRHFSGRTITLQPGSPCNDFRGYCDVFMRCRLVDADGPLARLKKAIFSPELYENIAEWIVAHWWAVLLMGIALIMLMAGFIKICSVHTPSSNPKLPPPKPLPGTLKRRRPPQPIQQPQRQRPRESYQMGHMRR
APOBEC3G inh = APOBEC3G (human) deaminase inhibition; Q9HC16; recombinant A3G, ssDNA deamination FAM/TAMRA fluorescence; inhibition, % at 20 µM; 330,000 tested, 0.28% active; AID 493012;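 active = inhibition of at least 40% at 20 µM, with no more than 30% in the related APOBEC3A deaminase screen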;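 note: plate controls were DMSO wells with A3G for no effect and wells lacking A3G enzyme for full effect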
APOBEC3A inh = blocks human APOBEC3A ssDNA deamination | P31941 | recombinant A3A, FAM/TAMRA ssDNA deamination fluorescence | inhibition, % at 20 µM | 330,000 tested, 0.41% active | AID 493011;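 active = at least 40% inhibition at 20 µM here, with at most 30% in a related deaminase screen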;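 note: plate controls were A3A with DMSO for no effect and wells lacking A3A enzyme for full effect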
NRP1-CendR mod = NRP-1/CendR interaction modulation; O14786; FAM-RPARPAR peptide binding to NRP-1, fluorescence polarization; inhibition, % at 25 µM; 360,000 tested, 0.85% active; AID 602438;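 active = inhibition or corrected inhibition above about 18%, plus a signal ratio from 0.5 to 1.5, limit read from the data, passing the limit was not always enough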
ADAM17 inh = ADAM17 inhibition, QFRET primary screen. 370,000 tested, 0.83% active. AID 720648. inhibition, % at 6.95 µM. recombinant ADAM17, EDANS/DABCYL FRET peptide cleavage. P78536;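 active = inhibition above the mean of compounds lying between control limits plus 3 SD, set per campaign, cut at about 8.5% in these data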;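 note: 0% = DMSO-only wells as the low control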
ADAM10 ctr = inhibits human ADAM10 in ADAM17 exosite counter-screen; inhibition, % at 6.95 µM; recombinant ADAM10, EDANS/DABCYL FRET peptide cleavage, 3 h; 2,900 tested, 47% active; AID 743256; shares compounds with ADAM17 inh;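 active = mean inhibition over the triplicate runs exceeds the activity threshold set in the earlier primary screen, cut at about 20% in these data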;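 note: 0% = DMSO wells and 100% = marimastat wells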
ADAM17 confirm = confirmation of inhibitors of human ADAM17; shares compounds with ADAM17 inh; recombinant ADAM17, EDANS/DABCYL QFRET peptide cleavage; inhibition, % at 6.95 µM; 2,900 tested, 65% active;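 active = mean inhibition across replicates above the hit cutoff set in the primary screen, cut at about 8.5% in these data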;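 note: 0% = DMSO wells and 100% = marimastat wells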
An asterisk follows results filed as active. An excerpt weighted towards active compounds, which were near 2.4% of everything screened.

Screening C=CCc1cccc(CNc2nc3ccccc3n2CCN2CCOCC2)c1O returned ADAM10 inh 14, APOBEC3G inh 2, APOBEC3A inh 2, NRP1-CendR mod 2, ADAM17 inh 12*, ADAM10 ctr 11 and ADAM17 confirm 9.3*.
`C[C@@H]1CN([C@H](C)CO)C(=O)Cc2cc(NC(=O)CCC(F)(F)F)ccc2O[C@@H]1CN(C)C(=O)Nc1ccccc1` gave ADAM10 inh 8, APOBEC3G inh -7, APOBEC3A inh 3, NRP1-CendR mod 19 and ADAM17 inh 1.
Screening COc1cccc(C(=O)N[C@H](C(=O)N2CCC[C@H]2C(=O)NCc2ccccc2)C2CCCCC2)c1 returned ADAM10 inh -2 and ADAM17 inh -4.
Screening Cc1ccc(-n2c(=O)[nH]c3c(oc4ccccc43)c2=O)cc1 returned ADAM10 inh -30, APOBEC3G inh -5, APOBEC3A inh -10, NRP1-CendR mod 0 and ADAM17 inh -5.
For COC(=O)C1=C(C)N(Cc2ccc(Br)cc2)C(=S)NC1c1ccc(F)cc1 (centres undefined) the results were ADAM10 inh 10, ADAM17 inh 9.3*, ADAM10 ctr 19 and ADAM17 confirm 12*.
`COc1cccc(CNC(=O)[C@H]2CCCN2C(=O)[C@H]2CCCN2C(=O)N2CCCCC2)c1` gave ADAM10 inh 0 and ADAM17 inh -1.
`Cc1ccc(C(C)C)cc1-n1nnc(-c2cccc(Cc3ccc4ccccc4c3)c2)c1C(C)O` (centres undefined) gave ADAM10 inh 16, NRP1-CendR mod -1, ADAM17 inh 18*, ADAM10 ctr 31* and ADAM17 confirm 18*.
COc1cc2c(cc1NC(=O)CSc1nnc(-c3ccccc3C)n1Cc1ccco1)oc1ccccc12 was read as ADAM10 inh 19, ADAM17 inh 10*, ADAM10 ctr 22* and ADAM17 confirm 15*.
For CCCn1nc([N+](=O)[O-])c(C(C#N)c2nc3ccccc3s2)c(Cl)c1=O (centres undefined) the results were ADAM10 inh 20, APOBEC3G inh -3, APOBEC3A inh 2, NRP1-CendR mod 34*, ADAM17 inh 8.6*, ADAM10 ctr 24* and ADAM17 confirm 18*.
COc1ccc(N/N=C(/C#N)S(=O)(=O)c2nsc(C)c2C#N)cc1 was read as ADAM10 inh -10, APOBEC3G inh -7, APOBEC3A inh 0, NRP1-CendR mod 2 and ADAM17 inh -6.
`CCN(Cc1ccccc1)CC(O)COC(c1ccc(OC)cc1)c1ccc(OC)cc1` (centres undefined) gave ADAM10 inh 4, APOBEC3G inh -4, APOBEC3A inh 7, NRP1-CendR mod -3, ADAM17 inh 11*, ADAM10 ctr 3 and ADAM17 confirm 8.
Screening COc1c(NC=O)c2c(c([N+](=O)[O-])c1OC)C(=O)OC2 returned ADAM10 inh 6, NRP1-CendR mod 8, ADAM17 inh 8.8*, ADAM10 ctr -6 and ADAM17 confirm -2.
CCOc1ccc(/C=C/C(=O)c2cc(Br)ccc(=O)c2O)cc1 was read as ADAM10 inh 8, NRP1-CendR mod -71, ADAM17 inh 11*, ADAM10 ctr 4 and ADAM17 confirm 22*.
For COc1ccc(C(C(=O)NCCC(C)C)N(CCO)C(=O)c2snc(C(N)=O)c2N)cc1OC (centres undefined) the results were ADAM10 inh -79, APOBEC3G inh -6, APOBEC3A inh -7, NRP1-CendR mod 1 and ADAM17 inh -32.
CC(=O)O[C@@H]1C=C[C@@H](C#Cc2ccc(C(C)(C)C)cc2)O[C@@H]1COC(=O)Nc1ccccc1 was read as ADAM10 inh 13, ADAM17 inh 13*, ADAM10 ctr 29* and ADAM17 confirm 13*.
Screening CC(C)NC(=O)Nc1ccc2c(c1)C(=O)N([C@H](C)CO)C[C@H](C)[C@@H](CN(C)S(C)(=O)=O)O2 returned ADAM10 inh -4, APOBEC3G inh 5, APOBEC3A inh 4, NRP1-CendR mod 12 and ADAM17 inh -6.
Screening O=[N+]([O-])c1cncc2[nH]cnc12 returned ADAM10 inh 0 and ADAM17 inh 0.
For C=CCNC(=S)NNC(=O)c1ccc(C)c(Cl)c1 the results were ADAM10 inh 12, APOBEC3G inh -5, APOBEC3A inh 3, NRP1-CendR mod -4, ADAM17 inh 12*, ADAM10 ctr -2 and ADAM17 confirm 1.
`C=CCn1c(Cc2cccs2)nnc1SCC(=O)Nc1ccc(C)cc1` gave ADAM10 inh -4 and ADAM17 inh 0.
c1ccc(COCCc2cn(Cc3ccccc3)c3ccccc23)cc1 was read as ADAM10 inh -8 and ADAM17 inh -5.
`O=C(CN1CCN(Cc2ccccc2Cl)CC1)N/N=C\c1ccccc1F` gave ADAM10 inh -5 and ADAM17 inh -3.
`CC(=O)O[C@@H](Cc1ccc(O)cc1)C(=O)CC(C)C` gave ADAM10 inh 5, NRP1-CendR mod -7, ADAM17 inh 9.2*, ADAM10 ctr 1 and ADAM17 confirm 2.
Screening COc1ccc(-c2cc(-c3n[nH]c(=S)n3-c3cc(OC)ccc3OC)[nH]n2)cc1 returned ADAM10 inh 16, APOBEC3G inh -1, APOBEC3A inh -3, NRP1-CendR mod 0, ADAM17 inh 9.5*, ADAM10 ctr 23* and ADAM17 confirm 13*.
For O=C(Nc1nc2ncccn2c1-c1ccccc1)c1ccccc1 the results were ADAM10 inh -162 and ADAM17 inh -52.
For Nc1nonc1C(=O)NCCNCc1cc(Br)ccc1OCc1ccccc1F the results were ADAM10 inh 25*, APOBEC3G inh 1, APOBEC3A inh -2, NRP1-CendR mod -3, ADAM17 inh 14*, ADAM10 ctr 2 and ADAM17 confirm 5.
Screening CN1CC(c2ccccc2Cl)C2(COc3ccccc3C2=O)C12C(=O)Nc1ccccc12 (centres undefined) returned ADAM10 inh 19, APOBEC3G inh 0, APOBEC3A inh 0, NRP1-CendR mod 10, ADAM17 inh 8.9*, ADAM10 ctr 44* and ADAM17 confirm 25*.
